# Calls of active or inactive are those of the source.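 The calls were made as follows, unless noted: active = fluorescence slope after compound addition differing from the mean of all screened samples at 99.7% confidence, in either direction; inactive = the rest.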
# Tests used:
# [1] = inhibitors of TNFa-induced NFkB p65 translocation, primary screen, imaging, HUVEC, MLSMR starter and 10KST1 sets (AID 438;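 active = inhibition above 20% together with a positive visual image hit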;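 also: compound added about 3h40 before a 20 min TNFalpha stimulation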;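 as to inhibition: signal is the nuclear over cytoplasmic p65 intensity ratio per well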); settings: HUVEC TNFa-induced p65 nuclear translocation; cell count: measured here: nuclei count (cytotoxicity indicator), at 2.08 µM; inhibition: at 2 µM, stronger effect = higher value, 0% TNFa-plus-vehicle, 100% no-TNFa wells
# [2] = inhibitors of mutant huntingtin aggregation, primary screen, imaging, exon1htt(103Q)mCFP cells, high-content imaging (AID 483;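 active = visual image review flags a hit and inhibition of aggregation exceeds 20%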;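 also: compound exposure lasted 3 days before fixation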;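 as to nuclei count: percent of the per-plate median nuclei count of sample wells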); settings: exon1htt(103Q)mCFP cell line, aggregate imaging, at 2 µM; inhibition of aggregation: stronger effect = higher value; nuclei count: measured here: cell count, toxicity
# [3] = inhibitors of E-selectin induction by TNFa, primary screen, imaging, HUVEC, immunofluorescence, MLSMR starter and 10KST1 sets (AID 487;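 active = visually confirmed hit in the image check and inhibition above 20%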;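 as to inhibition: signal is fraction of cell area covered by stained E-selectin grains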;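 as to nuclei count: 100% = median nuclei count of all wells on the same plate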); settings: HUVEC TNFalpha-induced E-selectin immunofluorescence imaging, at 2 µM; inhibition: stronger effect = higher value; nuclei count: measured here: cell number, toxicity
# [4] = biological target: Voltage-gated potassium channel subunit beta-2 (Rattus norvegicus) (UniProt P62483); assay: KvBeta enzyme negative modulators, primary screen, biochemical, NADPH fluorescence (AID 622;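 active = fluorescence slope higher than the sample average by over 3 SD, cut at about -0.22 in these data, passing the limit was not always enough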;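 also: slope of raw intensity against log time taken from 70 to 1610 s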); settings: recombinant KvBeta, 4-cyanobenzaldehyde reduction, at 10 µM, stronger effect = higher value
# [5] = biological target: Voltage-gated potassium channel subunit beta-2 (Rattus norvegicus) (UniProt P62483); assay: KvBeta positive modulators, primary screen, biochemical, NADPH fluorescence (AID 623;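 active = NADPH fluorescence slope more negative than the mean of all samples by about 3 SD, 99.7% confidence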;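 also: fluorescence intensity change per second fitted from 20 to 320 s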); settings: Recombinant KvBeta, NADPH fluorescence decrease slope, 10 min; at 10 µM; stronger effect = lower value
# [6] = biological target: Alpha-2C adrenergic receptor (Homo sapiens) (UniProt P18825); assay: modulators of alpha2C/GIRK thallium flux, primary screen, cell-based, HEK293 alpha2C/GIRK1/2 (AID 624); settings: thallium flux BTC fluorescence, at 10 µM, actives lie on both sides;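 also: slope of fluorescence ratio to pre-addition baseline per second over 15 to 24 s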
# [7] = inhibitors of Sendai virus-induced IRF3 signaling, primary screen, TLR/RLR signaling modifier project, cell-based, Sendai virus stimulus, luciferase, 10K MLSCN set (AID 602276;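 active = inhibition at or above 50% at 10 µM; inactive = inhibition below 50%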;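 also: firefly luciferase from ISG56 promoter only with Renilla not read in this screen; 0% = Sendai virus plus DMSO and 100% = medium plus DMSO without virus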); settings: HEK293 RL24 IRF3 luciferase reporter, at 10 µM, stronger effect = higher value
# [8] = inhibitors of poly I:C-induced TLR3 signaling, primary screen, cell-based, poly I:C stimulus, luciferase, 10K MLSCN set (AID 602277;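 active = inhibition of the reporter signal at or above 50%; inactive = inhibition below 50%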); settings: HEK293-TLR3 RL24 IRF3 luciferase reporter, at 10 µM, stronger effect = higher value
# Alpha-2C adrenergic receptor (Homo sapiens), sequence (P18825 whole entry, looked up): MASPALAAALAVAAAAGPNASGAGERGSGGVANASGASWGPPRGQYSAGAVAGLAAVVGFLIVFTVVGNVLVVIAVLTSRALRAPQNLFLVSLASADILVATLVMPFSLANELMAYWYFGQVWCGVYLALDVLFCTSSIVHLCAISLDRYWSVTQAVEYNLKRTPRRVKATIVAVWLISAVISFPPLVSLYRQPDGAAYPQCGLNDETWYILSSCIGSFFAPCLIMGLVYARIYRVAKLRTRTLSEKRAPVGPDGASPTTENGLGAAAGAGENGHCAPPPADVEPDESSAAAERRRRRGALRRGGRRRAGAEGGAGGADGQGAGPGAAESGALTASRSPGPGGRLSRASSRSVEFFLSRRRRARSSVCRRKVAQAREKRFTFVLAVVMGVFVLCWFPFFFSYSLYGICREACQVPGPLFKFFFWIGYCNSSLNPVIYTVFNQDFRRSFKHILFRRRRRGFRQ
# Voltage-gated potassium channel subunit beta-2 (Rattus norvegicus), sequence (P62483 whole entry, looked up): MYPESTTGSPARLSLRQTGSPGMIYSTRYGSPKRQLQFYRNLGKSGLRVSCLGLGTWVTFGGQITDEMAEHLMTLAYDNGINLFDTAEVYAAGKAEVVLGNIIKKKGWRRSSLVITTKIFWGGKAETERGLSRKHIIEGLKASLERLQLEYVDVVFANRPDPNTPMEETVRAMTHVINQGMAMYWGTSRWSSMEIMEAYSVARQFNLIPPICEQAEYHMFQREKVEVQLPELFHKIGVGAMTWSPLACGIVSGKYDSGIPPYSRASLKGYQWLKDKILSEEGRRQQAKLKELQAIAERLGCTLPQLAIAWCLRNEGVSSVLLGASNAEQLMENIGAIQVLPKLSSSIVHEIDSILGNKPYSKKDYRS
Compound,cell count [1],inhibition [1],inhibition of aggregation [2],nuclei count [2] [%],inhibition [3],nuclei count [3] [%],fluorescence slope [4],NADPH fluorescence slope [5],slope [6],inhibition [7],inhibition [8]
O=C1CC(Cc2ccccc2)C(=O)N1CCCn1ccnc1 (stereo not given),429,-4.9% (inactive),10.8% (inactive),100,36.4% (inactive),102,-0.346 (inactive),-6e-05 (inactive),0.00527 (inactive),17.7% (inactive),25% (inactive)
CCN(CC)S(=O)(=O)N1CCC(C(=O)NC2CCCc3ccccc32)CC1 (stereo not given),690,5.7% (inactive),-6.5% (inactive),95,-8.8% (inactive),116,-0.49 (inactive),8.8e-05 (inactive),0.00498 (inactive),-11.5% (inactive),-8.15% (inactive)
O=C(CSc1nnc2scc(-c3ccccc3)n12)Nc1nsc(-c2ccccc2)n1,673,-14.1% (inactive),2.8% (inactive),107,34.5% (inactive),97.5,-0.381 (inactive),1.4e-05 (inactive),0.00626 (inactive),9.78% (inactive),-32.6% (inactive)
COC(=O)c1cn(C(=O)c2ccc(Br)o2)c2ccccc12,309,-12.5% (inactive),17.4% (inactive),97.7,-179% (inactive),101,-0.33 (inactive),-2.6e-05 (inactive),0.00583 (inactive),0.625% (inactive),18% (inactive)
CCCSc1nc2c(cnn2-c2ccc(Cl)cc2)c(=O)[nH]1,213,-1.3% (inactive),-9.2% (inactive),108,-40.2% (inactive),122,-0.609 (inactive),-1.8e-05 (inactive),0.011 (inactive),16% (inactive),14.5% (inactive)
Cc1nc2sc(C(c3cccs3)N3CCOCC3)c(O)n2n1 (stereo not given),591,-0.3% (inactive),-28.8% (inactive),112,-5.1% (inactive),115,-0.553 (inactive),-4.2e-05 (inactive),0.00703 (inactive),9.99% (inactive),32.1% (inactive)
COc1cccc(CNc2nc3nc(C)c(Cl)c(C)n3n2)c1,343,2.8% (inactive),-5% (inactive),86.4,50.1% (inactive),83.7,-0.375 (inactive),2.9e-05 (inactive),0.00679 (inactive),-16.5% (inactive),98.2% (active)
CN(C)c1oc(-c2ccccc2F)nc1C#N,576,5.5% (inactive),10.1% (inactive),104,-56.7% (inactive),111,-0.355 (inactive),-1.3e-05 (inactive),0.00727 (inactive),-3.37% (inactive),-12.5% (inactive)
O=C(CN1C(=O)c2ccccc2S1(=O)=O)NCc1ccccc1Cl,698,4.2% (inactive),8.6% (inactive),106,-45.6% (inactive),108,-0.599 (inactive),-1.3e-05 (inactive),0.0066 (inactive),9.36% (inactive),22.5% (inactive)
COC(=O)CCC(=O)Nc1cccc(Br)c1,495,-5.7% (inactive),-24.7% (inactive),111,56.2% (active),91.4,-0.478 (inactive),-0.000246 (inactive),0.00597 (inactive),9.55% (inactive),17.4% (inactive)
CC1C=CC(C)C(C(=O)O)C1C(=O)O (stereo not given),543,-4.4% (inactive),13% (inactive),46.5,-15.8% (inactive),96,-0.476 (inactive),-5.7e-05 (inactive),0.00278 (inactive),7.99% (inactive),41.3% (inactive)
O=C(CN(C1CCCCC1)S(=O)(=O)c1ccccc1)NCc1cccnc1,671,2% (inactive),-28.8% (inactive),110,-75.7% (inactive),119,-0.308 (inactive),-3e-05 (inactive),0.00649 (inactive),5.99% (inactive),13.7% (inactive)
COc1ccc(N2CCN(Cc3nc4ccccc4c(=O)[nH]3)CC2)cc1,683,-4.7% (inactive),-13.4% (inactive),119,-72.3% (inactive),112,-0.607 (inactive),-3.1e-07 (inactive),0.00376 (inactive),10.6% (inactive),-9.48% (inactive)
Cc1cccc(OCC(=O)N(Cc2cccs2)C2CCS(=O)(=O)C2)c1C (stereo not given),220,2.4% (inactive),0.4% (inactive),88.1,-142% (inactive),112,-0.639 (inactive),-3.9e-05 (inactive),0.00768 (inactive),13.8% (inactive),16.1% (inactive)
CCOc1cc(-c2nc(-c3ccc(C)nc3OCC)no2)cc(OCC)c1OCC,612,0% (inactive),32.3% (inactive),79.5,-56.3% (inactive),117,-0.601 (inactive),-1.4e-05 (inactive),0.00309 (inactive),-10.9% (inactive),-40.1% (inactive)
Cc1nc2ccccc2c2oc(C(=O)NCCCN3CCCC3=O)cc12,472,1.3% (inactive),-37.4% (inactive),76,-36.2% (inactive),106,-0.527 (inactive),-2e-05 (inactive),0.00837 (inactive),10.3% (inactive),7.6% (inactive)
COc1ccc(Cc2nnc(NC(=O)Cc3cccs3)s2)cc1,674,-27.6% (inactive),8.6% (inactive),105,14.9% (inactive),101,-0.568 (inactive),2.7e-05 (inactive),0.0056 (inactive),-11% (inactive),100% (active)
CNC(=O)c1ccsc1NC(=O)CN1C(=O)CCC1=O,469,-5.4% (inactive),10.7% (inactive),90.3,4.8% (inactive),113,-0.451 (inactive),-5.2e-05 (inactive),0.00494 (inactive),6.37% (inactive),28.8% (inactive)
C=CCSc1nnc(NC(=O)c2ccc(S(=O)(=O)NCC3CCCO3)cc2)s1 (stereo not given),245,5.1% (inactive),-8.6% (inactive),88.4,-146% (inactive),114,-0.496 (inactive),-4.8e-05 (inactive),0.00603 (inactive),4.11% (inactive),11% (inactive)
COc1nc(OC)nc(N2CCC(C(=O)NCc3cccs3)CC2)n1,559,-15% (inactive),-22.8% (inactive),112,-1.7% (inactive),107,-0.528 (inactive),-4.4e-05 (inactive),0.00626 (inactive),-3.8% (inactive),-2.92% (inactive)

# Reference: PubChem BioAssay
